# In article PMC10726135, “HNF4α isoforms regulate the circadian balance between carbohydrate and lipid metabolism in the liver”:
# Whole data set: some 18,000 sequences, median “log2 normalized intensity” near 0.39, cut for the highest 2% near 6.6. For the sample, the highest values were picked, then their nearest neighbours and some sequences at random.
# Target: T1, HNF4alpha2 (COS-7 nuclear extract) (Homo sapiens, UniProt P41235 1-474)
# T1 sequence: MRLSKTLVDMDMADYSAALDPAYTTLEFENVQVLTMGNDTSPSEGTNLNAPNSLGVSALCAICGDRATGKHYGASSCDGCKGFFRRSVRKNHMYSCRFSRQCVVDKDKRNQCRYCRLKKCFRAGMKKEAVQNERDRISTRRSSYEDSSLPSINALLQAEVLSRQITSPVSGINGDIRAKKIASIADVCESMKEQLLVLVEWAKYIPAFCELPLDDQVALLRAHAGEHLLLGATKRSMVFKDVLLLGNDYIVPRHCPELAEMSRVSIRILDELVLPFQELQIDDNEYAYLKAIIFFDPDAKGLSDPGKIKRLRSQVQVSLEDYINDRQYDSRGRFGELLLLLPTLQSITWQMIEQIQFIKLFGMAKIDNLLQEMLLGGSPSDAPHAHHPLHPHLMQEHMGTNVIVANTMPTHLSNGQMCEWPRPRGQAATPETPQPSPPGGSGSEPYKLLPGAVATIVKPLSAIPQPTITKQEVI
# Assay: protein-binding microarray; COS-7 nuclear extract on double-stranded Agilent 4x180k PBM; binding buffer, salt, pH and temperature not given in the material; high values mean tight binding
# Conditions: chain copies: 2; label: 3' end of strand 1 on the slide; dsDNA, one strand shown
# How it was run: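 Binding signal was defined as the normalized, background-corrected gProcessedSignal reported by Agilent software. It came from nuclear extracts of COS-7 cells transiently transfected with a human HNF4α isoform expression vector, applied to a custom Agilent SurePrint G3 4x180k array. That array held ~44,000 test sequences in quadruplicate as double-stranded ~60-nt oligonucleotides, and bound HNF4α was imaged at 2-µm resolution on an Agilent G2565CA scanner.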
row,Sequence,binding signal
1,AGCCCTTATATCCACATGGGTCCAAAGTTCGCCTAGGGAGATTAGAGTATCGGTCGA,8.54 log2 normalized intensity
2,ACCAGACTACCTCTTTAGGCTGGACTCTGAGCCTAGGGAGATTAGAGTATCGGTCGA,3.96 log2 normalized intensity
3,GGAGCCCCCTGGGGGAGGTTTCCTGCTGTCGCCTAGGGAGATTAGAGTATCGGTCGA,-0.946 log2 normalized intensity
4,CCTGCCTCTCCTCTGAGCTTCATCCTGACCGCCTAGGGAGATTAGAGTATCGGTCGA,1.62 log2 normalized intensity
5,GGCCTCCCCATCCTCATGACAGTACCTCTCGCCTAGGGAGATTAGAGTATCGGTCGA,2.32 log2 normalized intensity
6,CACAGCTCGACCTTTGACCTTCGGCTTCCCGCCTAGGGAGATTAGAGTATCGGTCGA,8.84 log2 normalized intensity
7,ATTCCCTCCAGCAGGGGATGCCCTTTGACCGCCTAGGGAGATTAGAGTATCGGTCGA,8.91 log2 normalized intensity
8,GTTTAACTGACCCAGGGAGAAAGGTCAGGGGCCTAGGGAGATTAGAGTATCGGTCGA,2.86 log2 normalized intensity
9,CAGAGAGAAGCCACTGCGACCTTTGCCCTCGCCTAGGGAGATTAGAGTATCGGTCGA,9.89 log2 normalized intensity
10,TGTCTCTGGTCAGGGAGGGCTTTAGAATGTGCCTAGGGAGATTAGAGTATCGGTCGA,1.01 log2 normalized intensity
11,ACCTTTGACCCTTCTCTGGGAGAAAGGGAGGCCTAGGGAGATTAGAGTATCGGTCGA,2.99 log2 normalized intensity
12,ATAATTCAGTTTCATTGCACTTTGCCCTCTGCCTAGGGAGATTAGAGTATCGGTCGA,8.65 log2 normalized intensity
13,TATGCTCTCTCTCCACCTGGAGGGACTTTGGCCTAGGGAGATTAGAGTATCGGTCGA,2.59 log2 normalized intensity
14,TGCCCTTTGTCCAGGGTGAGAGGGACCCTTGCCTAGGGAGATTAGAGTATCGGTCGA,2.41 log2 normalized intensity
15,GAATCACTCACTGACCTCTTTTGGATTTTTGCCTAGGGAGATTAGAGTATCGGTCGA,1.73 log2 normalized intensity
16,CCCTTGGAATGTGACCTTAGACCCCTGAATGCCTAGGGAGATTAGAGTATCGGTCGA,5.74 log2 normalized intensity
17,ACCTGGAACTGAAAGAGACCTTTGACATCAGCCTAGGGAGATTAGAGTATCGGTCGA,4.5 log2 normalized intensity
18,GACCTTTGACCTTTATACCTGTACGTTACTGCCTAGGGAGATTAGAGTATCGGTCGA,7.39 log2 normalized intensity
19,CCATATCACATTTTAAGGTCTGGCATTCTTGCCTAGGGAGATTAGAGTATCGGTCGA,1.37 log2 normalized intensity
20,CCGGTTTGTTCCATGCCACAGAATCGCCCCGCCTAGGGAGATTAGAGTATCGGTCGA,2.6 log2 normalized intensity
21,ATCTTTGACCTGGAGCATGACCCTTTGCAGGCCTAGGGAGATTAGAGTATCGGTCGA,2.68 log2 normalized intensity
22,ATTCTCTTATCTACTTTAAGATTTGACCCTGCCTAGGGAGATTAGAGTATCGGTCGA,5 log2 normalized intensity
23,AGGAGATGTGGTGGACTTTAACGACCTTTGGCCTAGGGAGATTAGAGTATCGGTCGA,4.66 log2 normalized intensity

row,Sequence,binding signal
1,TGGTGGCACAGGGAATGGCTCGTATGAATGGCCTAGGGAGATTAGAGTATCGGTCGA,0.46 log2 normalized intensity
2,CTGGAAATGTTTGTAGGGACTTTGACCCCTGCCTAGGGAGATTAGAGTATCGGTCGA,9.92 log2 normalized intensity
3,ATCCCGTGGACTTTGCCTGCCCATCCCGTGGCCTAGGGAGATTAGAGTATCGGTCGA,3.13 log2 normalized intensity
4,CTGTGCTTTGTTTACTTAACCTTTGATCATGCCTAGGGAGATTAGAGTATCGGTCGA,7.05 log2 normalized intensity
5,TCCTTTGGATCATGTGTCTGAGCAAGTTTCGCCTAGGGAGATTAGAGTATCGGTCGA,2.08 log2 normalized intensity
6,AAGGGTCAAGGGTCATTTGTTTTTACAGACGCCTAGGGAGATTAGAGTATCGGTCGA,6.27 log2 normalized intensity
7,CATGCTCTTGGAATGTTGAACCTTTCTTTGGCCTAGGGAGATTAGAGTATCGGTCGA,2.64 log2 normalized intensity
8,TATGTGGTGGAATGGAAAGAATATGAACTTGCCTAGGGAGATTAGAGTATCGGTCGA,1.66 log2 normalized intensity
9,CGGGTGAAGGTTAAATAGCTCATTAAGCTTGCCTAGGGAGATTAGAGTATCGGTCGA,-0.974 log2 normalized intensity
10,TCCAGATCAAGGATTTTTTCTTGGACTTTGGCCTAGGGAGATTAGAGTATCGGTCGA,5.42 log2 normalized intensity
11,GGTCCTAAGACTAACCTTTGACCATCCACGGCCTAGGGAGATTAGAGTATCGGTCGA,5.96 log2 normalized intensity
12,CAACTCCAAAGTCCAAAGTCCAGTCTTATCGCCTAGGGAGATTAGAGTATCGGTCGA,8.27 log2 normalized intensity
13,TATGAGAGAGAGAGAGAGGTGGGCAAAGGTGCCTAGGGAGATTAGAGTATCGGTCGA,1.53 log2 normalized intensity
14,TGCCTTATCTGGTTCAAAGGTCATTTCTGCGCCTAGGGAGATTAGAGTATCGGTCGA,6.58 log2 normalized intensity
15,GGGTATGAATTTAACCTTTGCTCTCTGAAAGCCTAGGGAGATTAGAGTATCGGTCGA,5.68 log2 normalized intensity
16,GGCAGATATGAAAGAGCCATGGACTGCTGAGCCTAGGGAGATTAGAGTATCGGTCGA,-0.302 log2 normalized intensity
17,CCTTGGGTCTGTAATCTCACAACTCAGAAGGCCTAGGGAGATTAGAGTATCGGTCGA,0.23 log2 normalized intensity
18,TTACTGGACTTGATCCATTCTACCCCTGTGGCCTAGGGAGATTAGAGTATCGGTCGA,2.73 log2 normalized intensity
19,CTTTGGACTTTCAAAAGTTAAGGTCAAGACGCCTAGGGAGATTAGAGTATCGGTCGA,1.94 log2 normalized intensity
20,CACTGTTGCCCCTTCCAAAGTCCACCTCAAGCCTAGGGAGATTAGAGTATCGGTCGA,4.43 log2 normalized intensity
21,CTATTAGGTCTTTGAAGTTGTCTTATCACCGCCTAGGGAGATTAGAGTATCGGTCGA,1.34 log2 normalized intensity
22,ATTGGAAGCTCTTTCCCTCCACCAAGTTTCGCCTAGGGAGATTAGAGTATCGGTCGA,0.191 log2 normalized intensity
